Compound activity as filed in PubChem.
The list is not random: actives were taken first. Their share in the collection is about 3.7%.
PfHsp90 set2 = growth inhibition of yeast expressing Plasmodium Hsp90; S. cerevisiae expressing PfHsp90, BacTiter-Glo ATP, 48 h; yeast lacking PDR1 and PDR3 efflux regulators; inhibition, % at 9.4 µM; hit rate 0.32% among 310,000; AID 504621;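 active = every replicate shows inhibition above about 80%, whatever the replicate mean, limit read from the data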;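 note: 0% = DMSO neutral controls and 100% = 20 µM radicicol positive controls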
NLRP3 yeast inh = blocks the NALP3 inflammasome reconstituted in yeast; Yeast reconstituted NLRP3/ASC/caspase-1, beta-gal luminescence, 24 h; inhibition, % at 10 µM; hit rate 0.39% among 330,000;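 active = inhibition of 50% or more; inactive = inhibition below 50%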;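 note: plate controls were induced DMSO wells for no effect and uninduced yeast grown without galactose for full effect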
tim10-1 inh = tim10-1 yeast growth inhibition | S. cerevisiae tim10-1 ts strain growth, BacTiter-Glo, 24 h | inhibition, % at 20 µM | hit rate 2.2% among 330,000 | AID 463190;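 active = inhibition of at least 40%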;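 note: mutant grown at 25 °C; 0% = DMSO wells with yeast and 100% = wells holding no yeast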
TIM10 inh = TIM10 yeast growth inhibition; S. cerevisiae TIM10 strain growth, BacTiter-Glo luminescence, 24 h; hit rate 1.4% among 330,000; inhibition, % at 10 µM; AID 463195;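 active = inhibition of 40% or more at the single tested concentration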;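 note: wild-type TIM10 isogenic control strain grown at permissive 25 °C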
tim23-1 inh = inhibits growth of tim23-1 mutant yeast | inhibition, % at 20 µM | hit rate 1.3% among 330,000 | AID 463212 | S. cerevisiae tim23-1 growth, BacTiter-Glo luminescence, 24 h;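 active = growth inhibition of the mutant yeast at or above 50%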;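 note: temperature-sensitive mutant grown at 25 °C; plate controls were DMSO-treated mutant yeast for no effect and medium wells lacking yeast for full effect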
tim10 confirm = TIM10 yeast growth inhibition, confirmed | shares compounds with TIM10 inh | S. cerevisiae tim10 strain growth, BacTiter-Glo luminescence, 24 h | inhibition, % at 10 µM | hit rate 63% among 4,600;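 active = inhibition of yeast growth at or above a set limit in either of two replicates at 10 µM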;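 note: this counterscreen used the strain with wild-type TIM10; 0% = yeast with DMSO and 100% = medium wells lacking yeast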
tim23-1 conf = tim23-1 yeast growth inhibition, confirmed | AID 463218 | S. cerevisiae tim23-1 growth, BacTiter-Glo luminescence, 24 h | inhibition, % at 20 µM | shares compounds with tim23-1 inh | hit rate 83% among 4,400;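 active = inhibition above about 39% in either of two replicate wells at 20 µM, limit read from the data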;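 note: temperature-sensitive tim23-1 mutant grown at 25 °C; 0% = DMSO wells with yeast and 100% = medium wells without yeast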
Active calls of the source: *; · = no result shown; + = active, no number.

SMILES | PfHsp90 set2 | NLRP3 yeast inh | tim10-1 inh | TIM10 inh | tim23-1 inh | tim23-1 conf | others
CC(C)NC(=S)N/N=C/c1c[nH]c2ccccc12 | -38 | 22 | 36 | 32 | 56* | 40*
Oc1c(Br)cc(Br)cc1C=Nc1ccc2c(c1)OCO2 | 6 | 42 | 36 | 66* | 82* | 72* | tim10 confirm=52*
N#CC(C(=O)c1ccccc1Cl)=C1SCCCS1 | -11 | 28 | 31 | 42* | 69* | 52* | tim10 confirm=40*
COc1ccccc1[C@]1(C)ON(c2ccccc2C(F)(F)F)C1=O | -23 | 16 | -51 | 63* | 69* | -55 | tim10 confirm=58*
CCC(=O)Nc1ccccc1Sc1ncnc2scc(-c3ccccc3)c12 | -19 | 10 | 32 | 43* | 57* | 50* | tim10 confirm=32*
CCN(c1ccccc1)S(=O)(=O)c1ccc(C(=O)NNC(=O)c2ccccc2F)cc1 | 4 | 10 | 26 | 21 | 34 | ·
O=C(Nc1ccc2nc3n(c(=O)c2c1)CCCCC3)c1ccccn1 | 4 | 33 | 35 | 46* | 55* | 68* | tim10 confirm=36*
Oc1ccc(Cl)cc1CNCc1ccc(F)c(F)c1 | -28 | 35 | 6 | 12 | 53* | 37
N#CC1(c2nc3ccccc3[nH]2)CC1c1ccc2c(c1)OCO2 (stereo not drawn) | · | 15 | 33 | 56* | 56* | 72* | tim10 confirm=32*
COc1cc(C(=O)OCC(=O)NC2CCCCC2)cc(OC)c1OC | 3 | 9 | -1 | 4 | 2 | ·
CC(C)CNC(=O)c1c2c(nc3ccccc13)-c1ccccc1CC2 | · | 31 | 22 | -1 | -7 | ·
Cc1nc(C(=O)NC2CCCCC2)sc1C1(C)CC(c2cccnc2)=NO1 (stereo not drawn) | · | -4 | -1 | 7 | 11 | ·
CCOC(=O)c1ccc(Nc2ncnc3c2cnn3C)cc1 | 14 | 20 | 2 | -4 | 9 | ·
O=c1ccn(C2CCCO2)c(=O)[nH]1 (stereo not drawn) | -3 | · | · | · | · | ·
O=C(N/N=C/c1cc(Br)ccc1O)c1ccccc1Cl | -54 | 17 | 36 | 65* | 79* | 69* | tim10 confirm=-34
Cc1ccccc1C(=O)N/N=C/c1ccc([N+](=O)[O-])s1 | 0 | 15 | 33 | 52* | 76* | 66* | tim10 confirm=47*
Cc1cc(S(=O)(=O)c2ccc([N+](=O)[O-])cn2)ccc1Br | 69 | -1 | 22 | 44* | 86* | 81* | tim10 confirm=61*
Cc1[nH]c2ccccc2c1/C=N/NC(=S)NC(C)C | · | 12 | 39 | 40 | 47 | ·
CN1CCN(c2ccc(S(=O)(=O)N3CCOCC3)cc2NC(=O)CSCc2ccccc2)CC1 | · | 20 | -15 | -6 | 1 | ·
N#C/C(=C/c1cccc(O)c1)C(=O)NCc1ccc(Cl)cc1 | -22 | 9 | 37 | 71* | 77* | 75* | tim10 confirm=77*
CC1(C)NC(=O)N(c2ccc([N+](=O)[O-])c(C(F)(F)F)c2)C1=O | -11 | 4 | 5 | 4 | 15 | ·
Cc1cc(-c2nnc(CCC(=O)NC(C)c3ccc(F)cc3)o2)no1 (stereo not drawn) | -4 | 6 | 10 | -4 | 2 | ·
Cc1ccc(Nc2nc(-c3c(C)nc4ncccn34)cs2)cc1 | -57 | 13 | 24 | 4 | 35 | ·
Oc1ccccc1N=Nc1nc(-c2ccccc2)c(-c2ccccc2)[nH]1 | 106* | 21 | 26 | 56* | 53* | 62* | tim10 confirm=57*
CCC(C)NC(=O)Cn1ccc2cc(S(=O)(=O)N3CCCCCC3)ccc21 (stereo not drawn) | -4 | -6 | 12 | -1 | 17 | ·
Cc1ccc(N=C2NC(=O)/C(=C/c3cccnc3)S2)c(C)c1 | 14 | 30 | 25 | 33 | 47 | ·
COc1ccc(C(=O)NNC(=O)CCc2ccccc2OC)cc1 | -4 | 5 | 9 | -12 | 13 | ·
Cc1ccc(/C=C/C(=O)NCCc2cccc(Cl)c2)o1 | 9 | 17 | 7 | 10 | 45 | ·
